# PMC7862700, “An all-to-all approach to the identification of sequence-specific readers for epigenetic DNA modifications on cytosine”
# Experiments:
# Test in all cases: DAPPL (digital affinity profiling via proximity ligation, sequencing); 10 mM Tris-HCl pH 7.5, 50 mM NaCl, 1 mM DTT, 4% glycerol, room temperature, 30 min; GST-TFs on glutathione beads, 16-mer random dsDNA library, 0.1% formaldehyde crosslink after washing; high values mean tight binding
# [1] = target: T1, FLI1 (Homo sapiens, UniProt Q01543 1-452); conditions: protein: recombinant; tags: N-terminal GST; dsDNA, one strand shown
# T1 sequence: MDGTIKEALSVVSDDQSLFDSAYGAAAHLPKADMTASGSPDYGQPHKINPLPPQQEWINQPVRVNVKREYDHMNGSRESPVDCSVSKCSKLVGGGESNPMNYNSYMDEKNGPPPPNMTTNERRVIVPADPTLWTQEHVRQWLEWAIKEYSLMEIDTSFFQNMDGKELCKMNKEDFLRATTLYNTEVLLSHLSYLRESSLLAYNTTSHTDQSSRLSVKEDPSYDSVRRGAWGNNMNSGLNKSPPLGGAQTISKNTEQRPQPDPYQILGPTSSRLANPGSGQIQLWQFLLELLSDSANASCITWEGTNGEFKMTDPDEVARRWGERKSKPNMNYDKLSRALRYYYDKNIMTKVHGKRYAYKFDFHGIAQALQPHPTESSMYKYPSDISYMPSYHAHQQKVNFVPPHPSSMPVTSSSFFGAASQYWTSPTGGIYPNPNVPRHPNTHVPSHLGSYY
# Procedure, shortened: (§1)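 GST fusions of human transcription factors were expressed in yeast and captured with glutathione beads. Once given DNA barcodes and pooled alongside a tag-only sample, they were incubated for 30 min at room temperature with 200 nmole of a random double-stranded 16-mer DNA library in Tris/NaCl/DTT/glycerol buffer, then washed, crosslinked (0.1% formaldehyde), proximity-ligated, PCR-amplified and sequenced on an Illumina NextSeq500. The binding signal of each hexamer is its read frequency for a factor divided by its frequency for the tag-only sample.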
# [2] = target: T2, ELK1 (Homo sapiens, UniProt P19419 1-428); conditions: protein: recombinant; tags: N-terminal GST; dsDNA, one strand shown
# T2 sequence: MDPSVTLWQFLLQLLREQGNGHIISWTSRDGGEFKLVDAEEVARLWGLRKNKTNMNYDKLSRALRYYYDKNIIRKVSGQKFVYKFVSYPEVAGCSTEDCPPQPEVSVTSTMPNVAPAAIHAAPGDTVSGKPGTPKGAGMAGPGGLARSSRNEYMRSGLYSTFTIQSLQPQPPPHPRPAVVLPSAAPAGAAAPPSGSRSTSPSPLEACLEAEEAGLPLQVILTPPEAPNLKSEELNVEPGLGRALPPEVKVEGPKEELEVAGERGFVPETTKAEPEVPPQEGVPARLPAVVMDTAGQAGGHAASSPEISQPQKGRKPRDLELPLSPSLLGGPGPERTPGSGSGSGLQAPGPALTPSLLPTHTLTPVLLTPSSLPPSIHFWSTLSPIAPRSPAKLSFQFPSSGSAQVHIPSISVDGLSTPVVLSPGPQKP
# Procedure, shortened: as §1
# [3] = target: T3, GABPA (Homo sapiens, UniProt Q06546 1-454); conditions: protein: recombinant; tags: N-terminal GST; dsDNA, one strand shown
# T3 sequence: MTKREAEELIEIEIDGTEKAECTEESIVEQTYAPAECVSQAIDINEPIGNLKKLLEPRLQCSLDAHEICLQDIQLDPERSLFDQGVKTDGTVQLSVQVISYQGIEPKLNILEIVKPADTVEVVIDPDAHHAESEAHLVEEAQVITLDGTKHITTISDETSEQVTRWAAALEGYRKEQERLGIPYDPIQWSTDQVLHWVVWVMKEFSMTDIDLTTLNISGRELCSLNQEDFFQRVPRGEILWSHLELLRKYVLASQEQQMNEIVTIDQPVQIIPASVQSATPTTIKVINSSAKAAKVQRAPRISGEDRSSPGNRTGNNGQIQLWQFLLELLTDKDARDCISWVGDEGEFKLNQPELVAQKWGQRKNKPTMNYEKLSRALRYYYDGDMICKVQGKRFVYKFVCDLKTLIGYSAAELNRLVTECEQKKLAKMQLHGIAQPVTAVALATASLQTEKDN
# Procedure, shortened: as §1
# [4] = target: T4, ERG (Homo sapiens, UniProt P11308 1-479); conditions: protein: recombinant; tags: N-terminal GST; dsDNA, one strand shown
# T4 sequence: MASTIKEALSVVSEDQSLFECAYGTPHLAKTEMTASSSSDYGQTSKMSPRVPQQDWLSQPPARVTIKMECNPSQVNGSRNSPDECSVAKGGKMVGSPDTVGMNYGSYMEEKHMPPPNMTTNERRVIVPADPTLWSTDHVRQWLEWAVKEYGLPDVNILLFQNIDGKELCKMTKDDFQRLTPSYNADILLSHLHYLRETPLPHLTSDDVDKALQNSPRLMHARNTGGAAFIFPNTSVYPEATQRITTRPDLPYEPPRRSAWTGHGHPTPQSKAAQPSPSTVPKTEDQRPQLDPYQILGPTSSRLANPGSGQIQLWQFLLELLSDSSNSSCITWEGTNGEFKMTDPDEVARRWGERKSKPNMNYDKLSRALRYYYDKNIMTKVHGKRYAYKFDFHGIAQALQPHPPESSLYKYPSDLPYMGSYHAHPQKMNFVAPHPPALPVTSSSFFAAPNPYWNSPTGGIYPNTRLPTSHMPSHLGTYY
# Procedure, shortened: as §1
# [5] = target: ELF1 (Homo sapiens, UniProt P32519 1-619); conditions: protein: recombinant; tags: N-terminal GST; dsDNA, one strand shown
# Procedure, shortened: as §1
# [6] = target: T5, EHF (Homo sapiens, UniProt Q9NZC4 1-300); conditions: protein: recombinant; tags: N-terminal GST; dsDNA, one strand shown
# T5 sequence: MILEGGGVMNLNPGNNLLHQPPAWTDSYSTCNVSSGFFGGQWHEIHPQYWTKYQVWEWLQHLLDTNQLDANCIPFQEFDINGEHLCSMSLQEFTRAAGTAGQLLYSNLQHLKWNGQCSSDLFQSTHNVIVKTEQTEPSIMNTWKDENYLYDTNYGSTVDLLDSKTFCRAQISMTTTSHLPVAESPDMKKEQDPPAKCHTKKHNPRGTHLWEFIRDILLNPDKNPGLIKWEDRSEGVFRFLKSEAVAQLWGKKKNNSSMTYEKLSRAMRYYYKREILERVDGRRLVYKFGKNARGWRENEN
# Procedure, shortened: as §1
# [7] = target: SPI1 (Homo sapiens, UniProt P17947 1-270); conditions: protein: recombinant; tags: N-terminal GST; dsDNA, one strand shown
# Procedure, shortened: as §1
# [8] = target: SPIB (Homo sapiens, UniProt Q01892 1-262); conditions: protein: recombinant; tags: N-terminal GST; dsDNA, one strand shown
# Procedure, shortened: as §1
# [9] = target: T6, ELK3 (Homo sapiens, UniProt P41970 1-407); conditions: protein: recombinant; tags: N-terminal GST; dsDNA, one strand shown
# T6 sequence: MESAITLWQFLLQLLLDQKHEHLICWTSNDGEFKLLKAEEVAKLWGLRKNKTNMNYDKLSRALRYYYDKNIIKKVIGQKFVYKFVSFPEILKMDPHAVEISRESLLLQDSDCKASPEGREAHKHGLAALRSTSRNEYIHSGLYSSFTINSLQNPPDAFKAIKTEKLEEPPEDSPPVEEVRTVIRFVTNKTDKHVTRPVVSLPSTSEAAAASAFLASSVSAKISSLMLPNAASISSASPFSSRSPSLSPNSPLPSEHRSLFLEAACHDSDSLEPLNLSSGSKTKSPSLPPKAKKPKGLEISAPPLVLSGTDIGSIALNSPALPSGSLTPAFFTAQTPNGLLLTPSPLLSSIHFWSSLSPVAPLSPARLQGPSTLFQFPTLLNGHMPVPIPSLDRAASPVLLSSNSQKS
# Procedure, shortened: as §1
# [10] = target: T7, FEV (Homo sapiens, UniProt Q99581 1-238); conditions: protein: recombinant; tags: N-terminal GST; dsDNA, one strand shown
# T7 sequence: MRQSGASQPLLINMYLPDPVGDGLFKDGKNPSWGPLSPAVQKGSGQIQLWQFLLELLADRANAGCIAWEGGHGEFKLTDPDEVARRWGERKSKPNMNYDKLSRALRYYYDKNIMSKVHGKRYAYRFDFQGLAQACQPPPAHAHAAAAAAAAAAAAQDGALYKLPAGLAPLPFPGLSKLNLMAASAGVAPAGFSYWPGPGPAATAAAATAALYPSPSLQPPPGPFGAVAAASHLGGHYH
# Procedure, shortened: as §1
# [11] = target: ETV5 (Homo sapiens, UniProt P41161 1-510); conditions: protein: recombinant; tags: N-terminal GST; dsDNA, one strand shown
# Procedure, shortened: as §1
# [12] = target: HSF1 (Homo sapiens, UniProt Q00613 1-529); conditions: protein: recombinant; tags: N-terminal GST; chain copies: 3; dsDNA, one strand shown
# Procedure, shortened: as §1
# [13] = target: T8, SPIC (Homo sapiens, UniProt Q8N5J4 1-248); conditions: protein: recombinant; tags: N-terminal GST; dsDNA, one strand shown
# T8 sequence: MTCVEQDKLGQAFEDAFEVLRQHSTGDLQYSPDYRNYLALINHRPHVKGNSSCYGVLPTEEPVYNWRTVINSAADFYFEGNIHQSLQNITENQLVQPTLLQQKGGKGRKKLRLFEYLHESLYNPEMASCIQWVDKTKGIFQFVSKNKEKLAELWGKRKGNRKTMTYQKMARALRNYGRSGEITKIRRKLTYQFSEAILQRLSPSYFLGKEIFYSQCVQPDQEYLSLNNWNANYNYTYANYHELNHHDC
# Procedure, shortened: as §1
# [14] = target: ELF4 (Homo sapiens, UniProt Q99607 1-663); conditions: protein: recombinant; tags: N-terminal GST; dsDNA, one strand shown
# Procedure, shortened: as §1
# [15] = target: T9, ELK4 (Homo sapiens, UniProt P28324-2 1-405); conditions: protein: recombinant; tags: N-terminal GST; dsDNA, one strand shown
# T9 sequence: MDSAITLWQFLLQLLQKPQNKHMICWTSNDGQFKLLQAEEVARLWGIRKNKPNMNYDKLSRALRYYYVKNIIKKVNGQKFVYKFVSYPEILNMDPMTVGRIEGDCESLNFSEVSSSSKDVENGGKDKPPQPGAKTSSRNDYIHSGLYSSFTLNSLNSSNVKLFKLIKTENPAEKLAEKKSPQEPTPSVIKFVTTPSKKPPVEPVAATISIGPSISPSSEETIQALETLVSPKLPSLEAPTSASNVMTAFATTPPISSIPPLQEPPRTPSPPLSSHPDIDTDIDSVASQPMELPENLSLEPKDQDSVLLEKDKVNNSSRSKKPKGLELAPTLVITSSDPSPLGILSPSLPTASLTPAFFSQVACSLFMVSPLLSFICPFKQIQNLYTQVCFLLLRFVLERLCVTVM
# Procedure, shortened: as §1
# [16] = target: T10, ETV2 (Homo sapiens, UniProt O00321 1-342); conditions: protein: recombinant; tags: N-terminal GST; dsDNA, one strand shown
# T10 sequence: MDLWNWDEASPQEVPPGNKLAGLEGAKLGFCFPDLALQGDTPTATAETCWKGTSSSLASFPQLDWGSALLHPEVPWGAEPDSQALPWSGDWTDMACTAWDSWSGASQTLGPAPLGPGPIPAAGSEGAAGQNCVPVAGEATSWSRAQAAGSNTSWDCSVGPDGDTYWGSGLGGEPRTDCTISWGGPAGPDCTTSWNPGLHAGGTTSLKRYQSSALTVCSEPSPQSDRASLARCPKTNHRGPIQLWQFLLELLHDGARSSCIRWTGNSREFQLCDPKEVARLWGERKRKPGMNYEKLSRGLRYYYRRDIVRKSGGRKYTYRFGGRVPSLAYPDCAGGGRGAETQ
# Procedure, shortened: as §1
# [17] = target: T11, ELF3 (Homo sapiens, UniProt P78545 1-371); conditions: protein: recombinant; tags: N-terminal GST; dsDNA, one strand shown
# T11 sequence: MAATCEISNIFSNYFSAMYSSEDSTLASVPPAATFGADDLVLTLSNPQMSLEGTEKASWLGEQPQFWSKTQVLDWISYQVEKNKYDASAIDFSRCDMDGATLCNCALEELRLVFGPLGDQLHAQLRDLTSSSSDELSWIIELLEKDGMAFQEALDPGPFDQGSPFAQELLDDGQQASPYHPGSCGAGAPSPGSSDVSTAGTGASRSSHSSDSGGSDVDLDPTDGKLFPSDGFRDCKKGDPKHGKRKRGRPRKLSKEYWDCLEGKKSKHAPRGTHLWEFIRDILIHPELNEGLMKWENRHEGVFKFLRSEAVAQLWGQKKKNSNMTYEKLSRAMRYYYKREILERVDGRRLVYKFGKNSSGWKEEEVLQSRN
# Procedure, shortened: as §1
# [18] = target: CRX (Homo sapiens, UniProt O43186 1-299); conditions: protein: recombinant; tags: N-terminal GST; dsDNA, one strand shown
# Procedure, shortened: as §1
# [19] = target: ETV1 (Homo sapiens, UniProt P50549 1-477); conditions: protein: recombinant; tags: N-terminal GST; dsDNA, one strand shown
# Procedure, shortened: as §1
# Sequence of SPIB (Q01892 whole entry): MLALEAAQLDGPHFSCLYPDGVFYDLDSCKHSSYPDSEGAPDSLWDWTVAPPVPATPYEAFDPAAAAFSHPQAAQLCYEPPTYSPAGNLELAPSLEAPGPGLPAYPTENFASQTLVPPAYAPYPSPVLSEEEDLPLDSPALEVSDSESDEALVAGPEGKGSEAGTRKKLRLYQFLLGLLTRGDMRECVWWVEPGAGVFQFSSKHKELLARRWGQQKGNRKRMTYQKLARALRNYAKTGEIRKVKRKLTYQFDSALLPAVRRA
# Sequence of CRX (O43186 whole entry): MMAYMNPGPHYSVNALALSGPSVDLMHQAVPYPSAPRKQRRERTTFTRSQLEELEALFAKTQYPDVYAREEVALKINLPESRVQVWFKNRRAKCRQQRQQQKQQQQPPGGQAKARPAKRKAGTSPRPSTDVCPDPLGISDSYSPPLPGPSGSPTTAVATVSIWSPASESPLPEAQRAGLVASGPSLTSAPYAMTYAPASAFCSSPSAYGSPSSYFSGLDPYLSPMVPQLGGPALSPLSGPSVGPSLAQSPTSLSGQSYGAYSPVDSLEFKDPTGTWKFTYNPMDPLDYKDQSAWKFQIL
# Sequence of ELF1 (P32519 whole entry): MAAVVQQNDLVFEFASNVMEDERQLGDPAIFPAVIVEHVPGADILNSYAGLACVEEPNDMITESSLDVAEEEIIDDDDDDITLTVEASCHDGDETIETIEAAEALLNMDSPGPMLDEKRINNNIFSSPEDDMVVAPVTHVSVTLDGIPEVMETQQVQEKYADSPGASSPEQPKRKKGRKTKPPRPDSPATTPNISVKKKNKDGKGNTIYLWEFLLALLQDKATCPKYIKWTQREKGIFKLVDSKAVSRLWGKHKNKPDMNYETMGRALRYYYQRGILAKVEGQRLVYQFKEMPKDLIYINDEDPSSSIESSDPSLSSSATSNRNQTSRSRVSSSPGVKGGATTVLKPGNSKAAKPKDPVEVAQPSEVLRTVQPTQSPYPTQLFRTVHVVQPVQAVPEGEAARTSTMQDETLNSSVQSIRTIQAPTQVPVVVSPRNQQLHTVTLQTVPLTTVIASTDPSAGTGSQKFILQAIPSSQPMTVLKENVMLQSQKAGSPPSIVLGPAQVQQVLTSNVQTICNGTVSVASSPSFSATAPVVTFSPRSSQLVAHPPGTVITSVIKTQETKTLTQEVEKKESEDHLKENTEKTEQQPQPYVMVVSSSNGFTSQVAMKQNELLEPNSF
# Sequence of ELF4 (Q99607 whole entry): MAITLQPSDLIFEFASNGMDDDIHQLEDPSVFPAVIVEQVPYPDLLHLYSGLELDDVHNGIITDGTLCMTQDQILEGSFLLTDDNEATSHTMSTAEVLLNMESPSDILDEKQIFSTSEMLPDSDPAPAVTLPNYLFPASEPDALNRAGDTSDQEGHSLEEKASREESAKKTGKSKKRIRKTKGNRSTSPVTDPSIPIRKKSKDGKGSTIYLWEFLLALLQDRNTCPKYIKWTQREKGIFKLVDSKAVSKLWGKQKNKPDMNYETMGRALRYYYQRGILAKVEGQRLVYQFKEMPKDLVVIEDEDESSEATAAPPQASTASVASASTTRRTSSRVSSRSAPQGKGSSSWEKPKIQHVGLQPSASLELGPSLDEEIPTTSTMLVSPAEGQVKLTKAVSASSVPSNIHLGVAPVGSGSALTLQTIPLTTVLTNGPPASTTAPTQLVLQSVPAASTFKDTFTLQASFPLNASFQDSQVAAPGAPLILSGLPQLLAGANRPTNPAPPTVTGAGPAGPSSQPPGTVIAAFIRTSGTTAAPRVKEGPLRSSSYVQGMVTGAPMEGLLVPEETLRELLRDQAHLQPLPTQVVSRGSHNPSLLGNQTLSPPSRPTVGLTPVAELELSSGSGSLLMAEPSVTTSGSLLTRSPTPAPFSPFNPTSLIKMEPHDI
# Sequence of HSF1 (Q00613 whole entry): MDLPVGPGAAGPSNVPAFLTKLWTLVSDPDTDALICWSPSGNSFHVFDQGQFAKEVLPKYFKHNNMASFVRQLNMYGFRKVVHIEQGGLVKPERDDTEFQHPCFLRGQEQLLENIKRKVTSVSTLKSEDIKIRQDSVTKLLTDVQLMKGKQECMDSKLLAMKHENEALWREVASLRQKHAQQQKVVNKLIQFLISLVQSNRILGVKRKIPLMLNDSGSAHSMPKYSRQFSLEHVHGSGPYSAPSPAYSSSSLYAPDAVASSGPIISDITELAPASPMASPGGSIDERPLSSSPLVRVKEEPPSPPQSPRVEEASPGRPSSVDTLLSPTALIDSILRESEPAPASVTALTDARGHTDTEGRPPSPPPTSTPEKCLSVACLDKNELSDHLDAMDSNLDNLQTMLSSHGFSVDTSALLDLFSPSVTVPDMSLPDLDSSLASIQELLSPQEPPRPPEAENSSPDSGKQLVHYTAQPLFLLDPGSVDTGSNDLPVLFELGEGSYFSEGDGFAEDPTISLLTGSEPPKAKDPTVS
# Sequence of ETV5 (P41161 whole entry): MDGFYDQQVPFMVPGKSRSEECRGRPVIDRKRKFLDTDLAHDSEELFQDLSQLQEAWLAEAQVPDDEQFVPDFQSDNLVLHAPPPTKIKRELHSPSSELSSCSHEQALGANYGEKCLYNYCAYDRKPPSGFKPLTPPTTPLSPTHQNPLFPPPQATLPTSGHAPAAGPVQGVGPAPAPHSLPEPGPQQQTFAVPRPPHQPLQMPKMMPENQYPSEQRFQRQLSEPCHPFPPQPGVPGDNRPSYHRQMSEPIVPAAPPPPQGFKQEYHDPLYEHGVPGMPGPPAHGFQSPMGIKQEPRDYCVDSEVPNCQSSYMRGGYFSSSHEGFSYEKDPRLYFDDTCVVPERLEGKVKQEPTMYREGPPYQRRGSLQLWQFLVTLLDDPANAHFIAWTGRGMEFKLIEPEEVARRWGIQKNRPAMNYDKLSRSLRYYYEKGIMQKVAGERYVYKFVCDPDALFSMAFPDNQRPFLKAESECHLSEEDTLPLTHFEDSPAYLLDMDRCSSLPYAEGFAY
# Sequence of ETV1 (P50549 whole entry): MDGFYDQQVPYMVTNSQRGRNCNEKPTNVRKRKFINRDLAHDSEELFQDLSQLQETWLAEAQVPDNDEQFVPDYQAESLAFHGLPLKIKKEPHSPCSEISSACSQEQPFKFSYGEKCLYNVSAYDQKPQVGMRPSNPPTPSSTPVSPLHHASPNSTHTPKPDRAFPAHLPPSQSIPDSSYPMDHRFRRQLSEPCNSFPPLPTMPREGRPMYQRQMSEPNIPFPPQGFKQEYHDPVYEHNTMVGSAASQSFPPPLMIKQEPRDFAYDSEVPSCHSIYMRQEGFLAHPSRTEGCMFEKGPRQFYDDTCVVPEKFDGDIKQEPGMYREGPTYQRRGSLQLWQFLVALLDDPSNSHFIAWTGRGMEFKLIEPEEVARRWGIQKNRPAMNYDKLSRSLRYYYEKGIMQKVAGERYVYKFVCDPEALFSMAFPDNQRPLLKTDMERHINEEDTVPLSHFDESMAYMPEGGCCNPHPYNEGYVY
sequence,measurement,setting,value
CCTCTA,binding signal,[1],"1.24 fold enrichment (6-mer frequency, TF over GST control)"
same,binding signal,[2],"1.48 fold enrichment (6-mer frequency, TF over GST control)"
same,binding signal,[3],"1.39 fold enrichment (6-mer frequency, TF over GST control)"
same,binding signal,[4],"1.32 fold enrichment (6-mer frequency, TF over GST control)"
same,binding signal,[5],"1.42 fold enrichment (6-mer frequency, TF over GST control)"
same,binding signal,[6],"1.31 fold enrichment (6-mer frequency, TF over GST control)"
same,binding signal,[7],"1.33 fold enrichment (6-mer frequency, TF over GST control)"
same,binding signal,[8],"1.38 fold enrichment (6-mer frequency, TF over GST control)"
same,binding signal,[9],"1.32 fold enrichment (6-mer frequency, TF over GST control)"
same,binding signal,[10],"1.4 fold enrichment (6-mer frequency, TF over GST control)"
same,binding signal,[11],"1.27 fold enrichment (6-mer frequency, TF over GST control)"
same,binding signal,[12],"1.38 fold enrichment (6-mer frequency, TF over GST control)"
same,binding signal,[13],"1.37 fold enrichment (6-mer frequency, TF over GST control)"
same,binding signal,[14],"1.35 fold enrichment (6-mer frequency, TF over GST control)"
same,binding signal,[15],"1.24 fold enrichment (6-mer frequency, TF over GST control)"
same,binding signal,[16],"1.37 fold enrichment (6-mer frequency, TF over GST control)"
same,binding signal,[17],"1.43 fold enrichment (6-mer frequency, TF over GST control)"
same,binding signal,[18],"1.45 fold enrichment (6-mer frequency, TF over GST control)"
same,binding signal,[19],"1.28 fold enrichment (6-mer frequency, TF over GST control)"
